Assay outcomes from PubChem BioAssay.
TEAD-YAP inh: TEAD-YAP interaction inhibition; inhibition, % at 9.12 µM; HEK-TIYL cells, TEAD-Gal4/YAP UAS-luciferase luminescence; hit rate 1.4% among 640,000; AID 1259422; in the data active means inhibition above about 32%;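 further: 0% = median of test compound wells and 100% = reference inhibitor wells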
GPR151 ag: activators of human GPR151 | Q8TDV0 | PathHunter beta-arrestin GPR151 cells, luminescence | activation, % at 11.2 µM | hit rate 1% among 650,000; in the data active means activation above about 4.9%;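 further: 0% = median of compound wells and 100% = cells with positive control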
FBW7 act: activators of human E3 ligase FBW7 | AlphaScreen FBW7–phospho-cyclin E peptide binding, activator screen | normalized activity (activation), % at 26.1 µM | hit rate 0.13% among 650,000 | AID 1259310; in the data active means normalized activity above about 1.9%;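 further: purified mutant Fbw7 with reduced substrate affinity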
Target sequence (Q969H0 whole entry, looked up): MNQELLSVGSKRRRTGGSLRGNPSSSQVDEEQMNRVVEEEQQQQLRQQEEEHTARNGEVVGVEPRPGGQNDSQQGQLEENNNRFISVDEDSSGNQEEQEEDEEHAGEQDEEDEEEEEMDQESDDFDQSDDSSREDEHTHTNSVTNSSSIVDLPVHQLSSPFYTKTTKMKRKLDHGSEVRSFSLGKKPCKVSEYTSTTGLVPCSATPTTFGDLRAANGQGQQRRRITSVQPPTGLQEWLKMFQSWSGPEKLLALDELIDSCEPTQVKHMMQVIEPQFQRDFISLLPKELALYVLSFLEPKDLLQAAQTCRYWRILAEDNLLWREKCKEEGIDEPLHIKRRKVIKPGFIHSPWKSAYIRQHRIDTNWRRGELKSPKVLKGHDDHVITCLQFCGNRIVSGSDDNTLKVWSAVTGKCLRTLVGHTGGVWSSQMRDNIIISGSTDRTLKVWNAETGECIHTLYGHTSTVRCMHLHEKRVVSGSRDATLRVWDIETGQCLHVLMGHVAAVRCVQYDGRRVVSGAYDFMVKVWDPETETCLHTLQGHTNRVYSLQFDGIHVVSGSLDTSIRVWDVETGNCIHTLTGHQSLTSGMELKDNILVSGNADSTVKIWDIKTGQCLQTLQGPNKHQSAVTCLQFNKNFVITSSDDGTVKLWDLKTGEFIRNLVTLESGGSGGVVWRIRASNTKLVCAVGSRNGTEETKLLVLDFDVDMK
MITF inh: human MITF inhibition, primary screen | inhibition, % at 2.6 µM | AID 1259374 | hit rate 0.91% among 650,000 | AlphaScreen MITF homodimerization, bead proximity signal; in the data active means inhibition above about 50%;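 further: 0% = vehicle wells with protein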
The depositor's hits bear a star. Shown are actives, neighbours in structure and some others; about 3.5% of the full set was active somewhere.

SMILES	TEAD-YAP inh	GPR151 ag	FBW7 act	MITF inh
COc1ccccc1NC(=O)c1oc2ccc3c(c2c1C)C(=O)CC(C)(C)O3	33*	0	0	-7
Nc1nc(NCc2cccc(C(F)(F)F)c2)cc(Nc2cnccn2)n1	56*	-1	1	4
O=C1C(Cl)=C(Nc2ccccc2)C(=O)N1c1ccccc1Cl	-4	-1	0	9
Cc1nc2cc(NC(=O)N3c4ccccc4CC3C)ccc2n1C (stereo unspecified)	37*	-2	0	-5
Cc1cc(-c2ccc(S(=O)(=O)N3c4ccccc4CC3C)cc2)on1 (stereo unspecified)	61*	0	0	3
CCN(CC)C(=O)c1c(NC(=O)c2ccco2)sc2c1CCC(C(C)(C)C)C2 (stereo unspecified)	3	0	0	0
CCC12c3ccccc3C(c3ccccc31)C1C(=O)N(c3ccc(Cl)c(C(=O)OC)c3)C(=O)C12 (stereo unspecified)	-16	0	0	5
Oc1ccc(CCNc2nc(-c3ccc(N4CCOCC4)nc3)nc3c2ncn3-c2ccccc2)cc1	41*	3	1	12
COC(=O)c1ccc(NC(=O)CSc2ncn[nH]2)cc1	-9	-4	2.4*	6
CC(=O)N1CC(C)Oc2cc(S(=O)(=O)NC(C)c3ccccc3)ccc21 (stereo unspecified)	3	1	0	-2
Nc1ccc(-c2nc3cc([N+](=O)[O-])ccc3o2)cc1	-39	-2	0	3
Cc1ccc(NS(=O)(=O)c2ccc(F)cc2)cc1C	-13	-1	0	-3
CCCCN(C(=O)NC(=O)Nc1ccccc1)S(C)(=O)=O	-17	3	0	-2
COc1ccc(CN2CCN(Cc3cccs3)C(CCO)C2)cc1 (stereo unspecified)	-8	3	0	7
Cc1c(Br)c(C(F)(F)F)nn1CC(=O)NCc1ccc(F)cc1C(F)(F)F	36*	-1	0	-1
CN(Cc1ccccc1)C1(O)C(=O)Nc2ccc(Cl)cc21 (stereo unspecified)	2	2	0	7
CCc1ccc(-n2c(C)cc(/C=C3/C(=N)N4C=CSC4=NC3=O)c2C)cc1	-4	0	0	14
CCOC(=O)c1c(-c2cnn(C)c2)ccc2cnc(Nc3ccc(-n4cnc(N5CCOCC5)n4)cc3)nc12	98*	-1	0	21
N#Cc1ccccc1NC(=O)/C=C/c1ccc(Cl)c([N+](=O)[O-])c1	10	0	0	6
FC(F)(F)c1cccc(CNc2nc(Oc3ccccc3)nc3c2ncn3-c2ccsc2)c1	74*	1	0	-6
CCn1c(O)c(N=NC(=O)c2ccc(C)nc2)c2ccccc21	3	2	0	11
CC(C)(C)C1CCc2onc(C(=O)NC3CCCC3)c2C1 (stereo unspecified)	0	1	2.6*	13
COc1cc(/C=N/N=C2/C(=O)Nc3ccccc32)cc(OC)c1O	2	3	0	-8
Cc1ccc(OCC(O)Cn2c(C3CC(=O)N(c4ccccc4F)C3)nc3ccccc32)cc1C (stereo unspecified)	32*	0	1	16
COc1ccc(C(=O)NC2=C(C#N)CCC2)cc1OC	-2	1	0	21
SMILES	TEAD-YAP inh	GPR151 ag	FBW7 act	MITF inh
Cc1cc(=O)[nH]c(SCc2cccc(Oc3ccccc3)c2)n1	-2	0	0	-7
O=C(CN1C(=O)[C@@H]2CCCN2C(=O)c2ccccc21)N1CCCCC1	2	1	0	-4
CCc1nnc(NC(=O)CN2CCN(c3ccc(C(C)=O)cc3)CC2)s1	32*	-1	0	-9
CSc1ccc(C=C2C(=O)c3ccccc3C2=O)cc1	6	0	0	0
OC(CN1C2=NCCN2c2ccccc21)c1ccc2c(c1)OCO2 (stereo unspecified)	55*	0	0	0
COc1cc(CNc2ccc3c(c2)ncn3C)cc(OC)c1OC	63*	-1	0	-6
COc1cc(C(=O)Oc2ccc3c(=O)c(Oc4ccc(C(C)(C)C)cc4)coc3c2)cc(OC)c1OC	80*	-1	0	-6
COc1cccc(S(=O)(=O)NCc2ccc(C(=O)Nc3cccnc3)cc2)c1	50*	0	0	12
CSc1nnc(NC(=O)c2ccccc2[N+](=O)[O-])s1	-18	-1	0	1
O=C(NCc1ccccc1)C(c1ccccc1)N(Cc1cccnc1)C(=O)c1csnn1 (stereo unspecified)	-4	1	6.9*	21
COc1ccccc1CNC(=O)c1oc2ccc3c(c2c1C)C(=O)CC(C)(C)O3	-28	0	0	-10
COC(=O)C1=C(O)/C(=C/c2ccccc2O)N=C1C	7	-1	0	11
N#CC1=C(N)Oc2cc3ccccc3cc2C1c1cccs1 (stereo unspecified)	44*	-1	0	30
